Hits are enriched below; roughly 7% of the tested compounds scored in any of these assays.
Integrin act MD: activators of alpha7 integrin expression for muscular dystrophy; 350,000 tested, 0.064% active; alpha7betagal myoblasts, beta-gal FDG fluorescence, 48 h; Potency, µM (series often up to 38.3 µM), usual class: activators; AID 624291; note: nearly all actives have a fitted effect of over 60% in size
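Alpha7betagal+/- myoblasts (passage 13) were plated 16-24 hr, then exposed to compounds (1:260 dilution of DMSO stock) for 48 hours at 37C. After MPER lysis, β-galactosidase reporter activity was read as FDG fluorescence (ex 480/em 540) after 30 minutes.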
DRD3 antagonist: antagonists of human D3 dopamine receptor; P35462; 360,000 tested, 2.5% active; max response, negative = inhibition, %; AID 652054; D3R cells, DiscoveRx beta-arrestin luminescence, antagonist mode; stronger effect = lower value; in the data active = max response below about -50%; inconclusive = no clear call, values can overlap the other calls
Target sequence (P35462 whole entry, looked up): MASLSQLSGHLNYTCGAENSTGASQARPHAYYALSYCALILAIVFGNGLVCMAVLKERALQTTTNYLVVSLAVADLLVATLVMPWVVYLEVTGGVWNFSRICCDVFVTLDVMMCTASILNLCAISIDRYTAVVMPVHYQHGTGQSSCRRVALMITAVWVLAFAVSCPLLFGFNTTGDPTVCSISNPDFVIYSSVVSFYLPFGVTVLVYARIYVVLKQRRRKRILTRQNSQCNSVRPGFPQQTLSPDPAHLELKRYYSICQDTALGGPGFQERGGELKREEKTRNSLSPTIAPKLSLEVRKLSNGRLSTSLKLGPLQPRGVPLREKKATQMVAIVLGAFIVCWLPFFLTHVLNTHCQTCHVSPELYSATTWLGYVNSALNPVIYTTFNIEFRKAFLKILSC
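Cells expressing the human receptor were seeded at 1500 cells/well, incubated overnight at 37 degrees C in 5% CO2, then exposed to library compounds with dopamine controls for 90 minutes at 37 degrees C before luminescent detection.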
D3 ag: D3 dopamine receptor (human) agonism. P35462. D3R DiscoveRx beta-arrestin cells, luminescence, 90 min. max activation, %. 410,000 tested, 0.58% active. AID 652048; in the data active = max activation above about 30%
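Cells at 1500/well, incubated overnight, then treated with pinned compounds (dopamine as control) for 90 min at 37 degrees C. DiscoveRx reagent added for 30 - 60 minutes at room temperature; luminescence read.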
S2 tox: cell viability loss in ATXN counter-screen. S2 cells (HEK-293 line with an ATXN2-luciferase reporter) viability, CellTiter-Fluor protease fluorescence, 24 h. Potency, µM (titrated, usually from 56.7 µM), actives largely listed as cytotoxic. 400,000 tested, 0.49% active. AID 651635; note: nearly all actives have a fitted effect of over 40% in size
ATXN2 expr inh: reduces ATXN2 reporter expression in HEK-293 cells; Potency, µM (series often up to 57 µM), usual class: inhibitors; 360,000 tested, 0.72% active; HEK-293 ATXN2-luciferase reporter, luminescence, 24 h; note: nearly all actives have a fitted effect of over 55% in size
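qHTS (up to 57 uM final) was run with 24 h compound exposure of reporter cells at 37 °C. Each well was multiplexed: SteadyGlo luminescence measured ATXN2-luciferase expression after a fluorogenic Gly-Phe-AFC viability readout (25 uM final).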
IL-1B inflam inh: blocks inflammasome-driven IL-1 beta release; THP-1 LPS/ATP IL-1B secretion, AlphaLISA, 16 h; stronger effect = lower value; activity change, % at 57.5 µM; 360,000 tested, 4.7% active; in the data active = activity change below about -50%; inconclusive = mostly about -30% to -49%
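Secreted IL-1B measured by AlphaLISA bead assay after 16 h compound exposure of THP-1 cells; compounds (final up to 57.5 uM) added 1 h before LPS (250 ng/mL) and ATP (1.25 mM) stimulation; lower signal means less secretion.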
Hits are given with their value; . = inactive; ? = inconclusive; / = not tested or not shown; ! = a repeat was not active; [ ] = dose if it differs, or a comment. Unless noted, calls come from the whole dose curve; as a rule, active = well fitted curve in the direction sought with a large enough effect; inconclusive = small, poorly fitted or top-dose-only effect, or another doubt; inactive = no such curve, though single readings can be large; an effect the other way counts as inactive or inconclusive.

SMILES	Integrin act MD	DRD3 antagonist	D3 ag	S2 tox	ATXN2 expr inh	IL-1B inflam inh
CCOC(=O)Cn1c(COc2ccccc2OC)[n+](C)c2ccccc21	.	.	.	.	/	.
COc1cc(/C=C2\SC(N)=NC2=O)ccc1OCC(=O)Nc1ccc(C)cc1	.	.	.	.	.	-102.8
Cc1sc2c(c1C)CN(Cc1ccncc1)CN2C(=O)c1ccco1	.	.	.	.	.	.
Cc1cccc(NS(=O)(=O)c2ccc3oc(=O)c4ncn(C)c4c3c2)c1C	/	/	42.2	/	/	/
Cc1ccc(C)c(Nc2cc(C(=O)NC3CCCC3)c3ccccc3n2)c1	/	/	.	.	.	/
Cc1ccc(NC2=CC(=O)CC(C)(C)C2)cc1Cl	.	.	.	.	.	.
OCC1(Cc2ccccc2)CCN(Cc2cnc(-c3cccc4ccccc34)nc2)CC1	.	.	.	.	.	-57.3
CN(C(=O)c1ccco1)c1nc(-c2ccc(Cl)cc2)cs1	.	.	.	.	.	?
O=C(C1CCCCC1)N1C[C@H](n2cc(-c3ccc(F)cc3)nn2)[C@@H](O)C[C@@H]1c1ccc(Cl)cc1	.	.	.	?	?	-56
O=C(CCS(=O)(=O)c1ccc(Cl)cc1)Nc1nnc(-c2ccco2)o1	.	.	.	.	.	-81.4
COC1C(C)=C(C)C(=O)N1Cc1ccc(F)cc1 (centres undefined)	.	.	.	?	.	.
N#CC1(NC(=O)CSc2nnc(Cc3ccccc3)o2)CCCCC1	.	.	.	.	/	.
CCOC(=O)C(=O)C1=C(N2CCOCC2)/C(=C\c2cccc([N+](=O)[O-])c2)CC1	.	.	.	.	.	.
CCN(CC(=O)Nc1ccc(OC)cc1)C(=O)c1cc2c(s1)CCCCC2	.	.	.	.	.	.
COc1ccccc1C(=O)Nc1cccc(NC(=O)c2ccccc2C)c1	.	.	.	.	.	-70
Cc1cccc(OCCNc2cc(N3CCOCC3)ccc2[N+](=O)[O-])c1	.	.	.	.	.	.
CCCCNCc1ccc(OCc2ccc(Cl)nc2)c(OC)c1	.	.	.	?	.	.
O=C(c1cccc(Cl)c1)N1CCN(CCCc2ccccc2)CC1	.	.	33	.	.	.
CN1CCN(C(=S)NCCc2ccccc2)CC1	.	-87.1	.	.	.	.
COc1cccc2cc(C(=O)N3CCN(c4ccccn4)CC3)c(=O)oc12	.	.	.	.	.	.
CCCCn1c(NC(=S)Nc2ccccc2)nc2ccccc21	.	.	32	.	.	-106
COc1cc(/C=C2\SC(=S)N(NC(=O)c3cccnc3)C2=O)ccc1O	.	.	.	32µM	/	.
Cc1cccc(Nc2c([N+](=O)[O-])c(=O)n(C)c3ccccc23)c1	.	.	.	?	.	.
Cc1ccc(S(=O)(=O)N2C[C@H]3C(=O)C[C@@H](c4ccccc4)N(S(=O)(=O)c4ccc(C)cc4)[C@H]3C[C@H]2c2ccccc2)cc1	.	.	.	.	.	.
COc1ccccc1C=NN=C(NN=Cc1ccccc1OC)NN=Cc1ccccc1OC	.	.	.	?	.	-81.6
SMILES	Integrin act MD	DRD3 antagonist	D3 ag	S2 tox	ATXN2 expr inh	IL-1B inflam inh
COc1cc2c(Nc3ccc(Br)cc3F)ncnc2cc1OCC1CCN(C)CC1	/	/	.	.	30.6µM!	/
Cc1ccc2nc(Nc3ccc(C)c(F)c3)c3nncn3c2c1	/	/	.	.	.	/
Clc1ccc(OCCN2CCOCC2)cc1	.	.	.	.	.	.
CCc1ccc(C(c2ccc(CC)cc2)C(Cl)Cl)cc1	/	-110	.	.	.	.
N/C(=N\OC(=O)C1CCCCC1)c1ccc(Br)cc1	.	.	.	.	.	.
O=C(Nc1cc(C(F)(F)F)ccc1Cl)c1cnn(-c2ccccc2)c1-n1cccc1	/	/	55	/	/	/
CCCCNCCOCCOc1ccccc1-c1ccccc1	.	-87	.	.	.	?
O=C(O)Cc1sc(Nc2ccccc2)nc1-c1cccs1	.	.	.	.	/	.
Cc1cc(=O)oc2cc(OC(=O)C3CCN(C(=O)c4ccc(F)cc4)CC3)ccc12	.	.	.	.	.	.
CCOC(=O)c1cnc2c(OC)cccc2c1N1CCN(c2ccccn2)CC1	.	.	.	?	?	-53
CCCCNc1c2c(nc3c(-c4ccccc4)c(C)nn13)CCC2	.	.	.	.	.	.
CC(=O)NCC1(c2ccccc2)CCN(CCCC(=O)c2ccc(F)cc2)CC1	.	-116	.	.	/	.
O=C(O)C1CC(=O)N(c2ccc(OCc3ccccc3Cl)cc2)C1 (centres undefined)	.	.	.	.	.	.
O=C1C2CCCN2C(=O)N1CCCN1CCN(c2cccc(Br)c2)CC1 (centres undefined)	?	-78	.	.	.	.
Nc1nc(CSc2ncccn2)nc(Nc2ccccc2)n1	.	.	.	.	.	.
O=C(CNC(=O)c1ccccc1Cl)N/N=C/c1ccc([N+](=O)[O-])s1	.	.	.	.	.[11.3 µM]	-56
COc1ccc2nc(N=Nc3ccc(O)c4ccccc34)sc2c1	.	.	.	14µM	14µM	.
Fc1ccc(Nc2nnc(C(F)(F)F)s2)cc1Cl	.	.	.	.	?	/
Cc1csc2c(N3CCN(C(=O)NC(C)(C)C)CC3)ncnc12	.	.	.	.	.	.
CC(C)=CCc1cc([C@@H]2CC(=O)c3ccc(O)c(CC=C(C)C)c3O2)ccc1O	.	.	31	?	?	.
